Measured values taken from PubChem BioAssay (NCI).
The panel holds about 83,000 compounds, 20% with a hit somewhere; the sample as a whole holds those more often.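 Percent growth is the endpoint: 0 to 100 indicates growth inhibition (40 means 60% inhibition), 0 means no net growth, and negative values indicate cell death.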 Values without a mark were called inactive. Activity calls are given as the source filed them. Rule for the calls: active = growth percent below 10; inactive = the rest.

system: HCT-116 colon; assay: NCI-60 one-dose screen, 48 h (100 = growth as untreated, 0 = no growth, -100 = all killed); details: 10 µM

| SMILES | growth |
| --- | --- |
| COc1ccc2nc(NC(=O)Nc3c(F)cccc3F)sc2c1 | 102% |
| CCC(CCNc1cc(OC)cc2cccnc12)CN1C(=O)c2ccccc2C1=O (stereo not given) | 99.5% |
| CCOC(=O)c1sc(NC(=O)c2cc(OC)c(OC)c(OC)c2)nc1C | 111% |
| C#CCNCCN1C(=O)c2ccc3c4c(ccc(c24)C1=O)C(=O)N(CCNCC#C)C3=O | -10.7% (active) |
| CC(=O)Nc1nc(C)c(C(=O)NNC=O)s1 | 121% |
| CCN(CCCNC(=O)Cc1cc(=O)oc2cc(N(C)C)ccc12)CCNc1ccnc2cc(Cl)ccc12 | 53.3% |
| Cc1ccc(/C(CS(=O)(=O)c2ccc(C)cc2)=N\O)cc1 | 103% |
| O=[N+]([O-])c1ccc(-c2nc(-c3ccccc3)c(-c3ccccc3)n2-c2ccccc2)cc1 | 33.2% |
| COc1ccc(NC(=O)CCn2cnc3c(cc(-c4ccccc4)n3-c3ccccc3)c2=O)cc1 | 91.4% |
| Fc1ccc(-c2cc(C(Cl)Cl)no2)cc1 | 90.3% |
| O=C(O)c1cc(C(F)(F)F)cc(C(F)(F)F)c1 | 99.8% |
| CC(=O)Nc1nc(C)c(C(=O)N/N=C/c2cccn2C)s1 | 111% |
| CCN1CCN(c2ccc(Nc3ncnc4c3nnn4CCc3cc(OC)cc(OC)c3)cc2)CC1 | 77.9% |
| Cc1ccc(-c2cc(C(=O)Nc3ccc(S(=O)(=O)N4CCCCC4)cc3)[nH]n2)c(O)c1 | 43.5% |
| COc1ccc(-c2csc(NC(=O)CO[N+](=O)[O-])n2)cc1 | 102% |
